Test [1] relates to Wnt5a (protein binding on small-molecule microarray). As to the kind of experiment: Wnt5a binders on small-molecule microarray, primary screen, biophysical, 635/667 nm fluorescence (AID 1142).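 Note: fluorescence read at 667 nm with signal to noise per printed feature.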 The note with it: 635 nm fluorescence, higher = more signal.
The nature of test [2]: cell viability in Huh7 cells, primary screen, cytotoxicity control for HCV replication inhibitor project, CellTiter-Glo luminescence, basal, 48 h (AID 1143).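 Note: Huh7 hepatoma cells carrying a hepatitis C replication reporter with no stimulus; test concentration not given here.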 Conditions: Huh7 HCV replicon, higher = more signal, called active from +8 up or from −8 down.
Test [3] in a line: P. aeruginosa biofilm formation inhibitors, primary screen, PAO1 strain, BacTiter-Glo luminescence, LB-PBS (AID 1144). Conditions: 12 h, higher = more signal.
A short description of test [4]: CREB reporter modulators without forskolin, primary screen, cell-based, PC12, CRE-LacZ reporter, unstimulated (AID 1145). The note with it: no forskolin, luminescence, 4.5 h, higher = more signal, called active from +8 up or from −8 down.
Test [5] in a line: CREB reporter modulators under forskolin, primary screen, cell-based, PC12, CRE-LacZ reporter, forskolin-stimulated (AID 1146).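 Note: PC12 cells with 6xCRE LacZ reporter stimulated by forskolin 10 µM; beta-galactosidase reporter signal reflecting CREB driven transcription.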 Conditions: luminescence, 4.5 h, higher = more signal, called active from +8 up or from −8 down.
Test [6] addresses Streptavidin (Streptomyces avidinii) (UniProt P22629). The test can be described thus: streptavidin binders on small-molecule microarray, primary screen, artefact control for SMM compound annotation, biophysical, 635/667 nm fluorescence (AID 1147).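 Note: signal reflects streptavidin binding to arrayed compounds as a control protein.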 The note with it: streptavidin binding, higher = more signal.
Test [7] can be described thus: small-molecule binders of probe aInhba, primary screen, biochemical, small-molecule microarray, 635/667 nm fluorescence (AID 1148).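 Note: score merges 667nm spot fluorescence with signal-to-noise for antibody binding to printed compounds.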 Conditions: higher = more signal.
Test [8] addresses Torsin-1A (Homo sapiens) (UniProt O14656). As to the kind of experiment: torsin A binders from cell lysate, primary screen, small-molecule microarray, wild-type, 635/667 nm (AID 1149). Conditions: COS7 hTOR1A-WT lysate, 635 nm fluorescence, higher = more signal.
Test [9] has the same target. The test can be described thus: small-molecule binders of mutant TOR1A in lysate, primary screen, cell lysate, small-molecule microarray, COS7 lysate, 635/667 nm fluorescence (AID 1150).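 Note: score pools 667 nm emission and signal to noise measuring lysate protein binding.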 The note with it: COS7 hTOR1A mutant lysate, 635 nm fluorescence, higher = more signal.
Test [10] has as its system Sonic hedgehog protein (Shh). The test can be described thus: small-molecule binders of Shh protein, primary screen, biochemical, small-molecule microarray, 635/667 nm fluorescence (AID 1151).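 Note: Shh protein binding to compounds spotted on small-molecule microarray slides; score combines spot fluorescence intensity with signal-to-noise across triplicate slides.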 Conditions: small-molecule microarray binding, 635 nm fluorescence; higher = more signal.

Active and inactive are the calls of the source. Unless noted, the rule behind the calls is not given here.

Streptavidin (Streptomyces avidinii), sequence (P22629 whole entry, looked up): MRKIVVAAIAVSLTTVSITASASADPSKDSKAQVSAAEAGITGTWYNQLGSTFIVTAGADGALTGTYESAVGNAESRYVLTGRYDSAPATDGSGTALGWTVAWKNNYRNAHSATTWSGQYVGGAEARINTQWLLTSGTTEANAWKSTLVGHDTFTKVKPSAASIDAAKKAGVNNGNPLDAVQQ
Torsin-1A (Homo sapiens), sequence (O14656 whole entry, looked up): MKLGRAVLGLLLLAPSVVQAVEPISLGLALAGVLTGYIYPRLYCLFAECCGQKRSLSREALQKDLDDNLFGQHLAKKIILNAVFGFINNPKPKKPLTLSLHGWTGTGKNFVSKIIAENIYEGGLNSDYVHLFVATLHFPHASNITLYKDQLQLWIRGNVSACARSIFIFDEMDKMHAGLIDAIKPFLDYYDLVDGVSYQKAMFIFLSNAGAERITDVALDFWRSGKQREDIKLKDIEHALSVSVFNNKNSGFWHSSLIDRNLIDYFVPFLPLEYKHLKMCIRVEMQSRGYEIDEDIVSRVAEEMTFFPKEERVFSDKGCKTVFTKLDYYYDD

Regarding `CC(C)[C@H]1NC(=O)[C@@]23C(=O)N[C@@H](Cc4ccccc4)C2[C@H](C)[C@@]2(C)O[C@H]2C3/C=C/C/C=C\CNC(=O)[C@H](C)NC1=O` (stereo not given in full), the composite z-score in test [1] was -0.438; in [6], -1.07; in [7], -0.151; with Torsin-1A (Homo sapiens) [8], -0.96; in the test with Torsin-1A (Homo sapiens) [9] it was 0.237; in test [10], 0.203. Further, the z-score was -0.131 (inactive) in test [2], 0.0406 (inactive) in test [3], 0.306 (inactive) in test [4] and 0.289 (inactive) in [5].

For `COCCCNC(=O)[C@@H]1c2ccccc2C(=O)N(CC23CC4CC(CC(C4)C2)C3)[C@H]1c1ccc(CO)cc1`, the composite z-score was 1.01 in [1]; -0.269 in test [6]; 0.266 in test [7]; 0.306 with Torsin-1A (Homo sapiens) [8]; 0.262 in the test with Torsin-1A (Homo sapiens) [9]; 1.03 in test [10]. Further, the z-score in test [2] is -4.78 (inactive); in test [3] it was -0.689 (inactive); in [4], -0.0259 (inactive); in test [5] it was -1.07 (inactive).

Regarding `CC(=O)NCCCC[C@@H]1NC(=O)[C@H]2C[C@@H](C(=O)NCCCCCCN(C)C)[C@@H](c3ccc(O)cc3)N2C1=O`, the composite z-score in test [1] amounted to 0.124; in test [6] it was 1.36; in test [7], 1.12; with Torsin-1A (Homo sapiens) [8] it was 1.6; with Torsin-1A (Homo sapiens) [9] it was 1.21; in test [10] it was 1.79. The z-score in test [2] is -0.0718 (inactive); in [3], -0.181 (inactive); in test [4] it was 0.281 (inactive); in [5] it was 0.403 (inactive).

As to `CCCCCCc1nc(-c2cc(C)c(OC)c(C)c2)cc2c1[Si](C(C)C)(C(C)C)O[C@H]2c1ccccc1`, the composite z-score was -0.452 in [1]; 0.0741 in test [6]; -0.121 in test [7]; -1.48 with Torsin-1A (Homo sapiens) [8]; -1.07 in the test with Torsin-1A (Homo sapiens) [9]; -0.162 in test [10]. For the same compound, the z-score in test [2] is -0.59 (inactive); in test [3] it was 0.368 (inactive); in test [4] it was -0.244 (inactive); in test [5] it was -0.272 (inactive).

Take `CCOC(=O)C1=CC[C@@H](c2ccccc2)N(S(=O)(=O)c2ccc(C)cc2)[C@H]1C`: the composite z-score in test [1] was 0.532; in test [6], 1.85; in test [7], -0.153; with Torsin-1A (Homo sapiens) [8], 1.41; with Torsin-1A (Homo sapiens) [9], 1.25; in [10], 0.747. Further, the z-score is -4.32 (inactive) in [2], 0.165 (inactive) in test [3], -0.0137 (inactive) in test [4] and -0.664 (inactive) in test [5].

Turning to `C=CCOC(=O)[C@@H]1[C@H]2C(=O)O[C@H](c3ccccc3)[C@H](c3ccccc3)N2[C@H](c2ccc(OCCOC(=O)[C@H]3C[C@H]4C(=O)N[C@@H](CCCCNC(C)=O)C(=O)N4[C@H]3c3ccc(O)cc3)cc2)[C@@]12C(=O)Nc1ccc(I)cc12`, the composite z-score in [1] was determined as 0.728; in [6] it was 0.0984; in [7], 0.0073; with Torsin-1A (Homo sapiens) [8], 1.32; with Torsin-1A (Homo sapiens) [9], 1.29; in test [10], 2.07. The z-score was -0.317 (inactive) in [2], 0.645 (inactive) in [3], 0.549 (inactive) in [4] and 0.906 (inactive) in [5].

Turning to `C=CCC(OC(C)=O)[C@@H]1[C@@H](N(Cc2ccc(-c3ccccc3)cc2)C(=O)c2ccc(-c3ccccc3)cc2)c2cc(OCCCO)ccc2N1C(=O)Cc1ccc(OC)cc1` (stereo not given in full), the composite z-score in [1] was 0.0459; in [6], 0.573; in [7], -0.0774; with Torsin-1A (Homo sapiens) [8] it was -0.096; in the test with Torsin-1A (Homo sapiens) [9], -0.37; in test [10], 0.346. Further, the z-score in test [2] was -0.178 (inactive); in [3] it was 0.318 (inactive); in test [4] it was -0.0247 (inactive); in test [5] it was 0.522 (inactive).

For the compound `CCOC(=O)C[C@H]1[C@H](OC(=O)c2cc3ccccc3oc2=O)[C@@H](NC(=O)C2CCCCC2)c2cc(OCCCO)ccc2N1C(=O)c1ccc2ccccc2n1`, the composite z-score in [1] was 0.156; in test [6], 0.449; in test [7], -0.0719; with Torsin-1A (Homo sapiens) [8], 0.16; with Torsin-1A (Homo sapiens) [9], 0.11; in [10] it was 0.526. Also, the z-score was -0.271 (inactive) in test [2], -0.686 (inactive) in test [3], 6.62 (inactive) in [4] and 0.821 (inactive) in [5].

On to `CCOC(=O)C[C@H]1[C@H](OC(=O)Cc2ccc3c(c2)OCO3)[C@@H](NC(=O)c2ccc3ccccc3c2)c2cc(OCCCO)ccc2N1C(=O)Cc1ccc(OC)cc1`, for which the composite z-score in test [1] was -0.0175; in [6], 0.348; in [7] it was 0.386; with Torsin-1A (Homo sapiens) [8], 0.242; with Torsin-1A (Homo sapiens) [9] it was 0.485; in test [10], 0.673. The z-score in test [2] is -0.602 (inactive); in [3] it was -0.0536 (inactive); in test [4], 4.83 (inactive); in [5], 0.135 (inactive).

As to `O=C/C=C/c1ccc(/C=C/c2ccccc2)cc1`, the composite z-score was -0.378 in test [1]; -0.0122 in [6]; -0.128 in test [7]; -0.373 with Torsin-1A (Homo sapiens) [8]; -0.479 in the test with Torsin-1A (Homo sapiens) [9]; 0.609 in [10]. For the same compound, the z-score in test [2] is -2.23 (inactive); in test [3], -0.0603 (inactive); in test [4] it was -0.141 (inactive); in test [5] it was -0.795 (inactive).

Take `COCCOC(=O)N1C(=O)[C@@]2(c3cc(C#CCNC(N)=O)ccc31)[C@H](C(=O)N1CCCCCCC1)[C@H]1C(=O)O[C@H](c3ccccc3)[C@H](c3ccccc3)N1[C@@H]2c1ccccc1OCCO`: the composite z-score stood at 0.472 in test [1]; 0.875 in test [6]; 0.218 in [7]; 0.207 with Torsin-1A (Homo sapiens) [8]; 0.645 with Torsin-1A (Homo sapiens) [9]; 1.09 in [10]. Besides, the z-score in [2] was -0.798 (inactive); in test [3], -0.416 (inactive); in [4], -0.602 (inactive); in [5], -1.01 (inactive).

In the case of `O=C(NCc1ccccc1)[C@@]1(Cc2ccccc2)COC(c2ccc(OCCCO)cc2)=N1`, the composite z-score was 0.369 in [1]; 0.191 in test [6]; -0.0087 in [7]; -0.0265 with Torsin-1A (Homo sapiens) [8]; 0.737 with Torsin-1A (Homo sapiens) [9]; -0.587 in test [10]. Moreover, the z-score in test [2] was -4.7 (inactive); in test [3], -0.607 (inactive); in test [4], -0.0157 (inactive); in test [5], -1.27 (inactive).

For `C=CC[C@]1(C(=O)N2CCCCC2)N=C(c2ccc(OCCCO)cc2)O[C@H]1c1ccccc1N=[N+]=[N-]`, the composite z-score in test [1] was 0.824; in test [6], 1.87; in test [7], 0.0355; with Torsin-1A (Homo sapiens) [8] it was 1.02; with Torsin-1A (Homo sapiens) [9] it was 1.06; in test [10], 0.377. Also, the z-score in test [2] is -3.21 (inactive); in [3], -0.903 (inactive); in test [4], -0.174 (inactive); in [5], -1.18 (inactive).

The record behind these values is PubChem BioAssay.
